Test results as given in ChEMBL document CHEMBL3988442, “University of Dundee, Small-Polar-MMV Screening Library” (2021).

What follows are compounds tested against T1, Aspartate--tRNA(Asp/Asn) ligase (Mycobacterium tuberculosis (strain ATCC 25618 / H37Rv)) (UniProt P9WFW3) (assay: Assay for Asp RNA synthetase-1 from Mycobacterium tuberculosis). Conditions: 30 µM.
T1 sequence (whole entry): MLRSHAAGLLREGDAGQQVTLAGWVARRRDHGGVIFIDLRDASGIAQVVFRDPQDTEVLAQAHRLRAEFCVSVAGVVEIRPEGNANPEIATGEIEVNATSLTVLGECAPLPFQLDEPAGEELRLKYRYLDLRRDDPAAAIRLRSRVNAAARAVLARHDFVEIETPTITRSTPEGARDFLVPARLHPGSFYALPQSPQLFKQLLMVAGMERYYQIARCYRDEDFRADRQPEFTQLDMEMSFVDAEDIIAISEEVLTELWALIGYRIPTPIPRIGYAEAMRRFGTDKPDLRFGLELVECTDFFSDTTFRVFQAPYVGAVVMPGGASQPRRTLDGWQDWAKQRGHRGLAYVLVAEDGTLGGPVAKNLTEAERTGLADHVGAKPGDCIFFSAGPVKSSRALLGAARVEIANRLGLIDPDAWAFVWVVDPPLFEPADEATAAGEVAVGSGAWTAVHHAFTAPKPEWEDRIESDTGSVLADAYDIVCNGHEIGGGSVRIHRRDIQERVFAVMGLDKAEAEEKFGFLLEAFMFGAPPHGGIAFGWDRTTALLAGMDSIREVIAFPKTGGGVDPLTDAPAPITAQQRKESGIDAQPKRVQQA
Type: functional
Design: scale not given: in the data most compounds retested in dose-response had high values
`CS(=O)(=O)N1CCC(Oc2ccc(C(=O)N3CCSCC3)cc2Cl)CC1` showed a Percent Effect of 1.75%. `Cc1nc(C)n(CC2CCCCN2CC(=O)NC2CCOCC2)n1` (stereo not given) was tested, and the Percent Effect was -4.37%. Work on `CCOc1ccc(Cl)cc1CNCCCn1ccnc1` yielded a Percent Effect of 0.842%. With `Cc1nc(-c2ccco2)ccc1C(=O)N1CCCC1Cn1cccn1` (stereo not given) the Percent Effect was 0.0146%. Work on `Cn1ccc(C(=O)N2CCC[C@]3(C[C@@H](OCc4ccccn4)CO3)C2)n1` yielded a Percent Effect of -1.05%. `O=C(CN1CCCCC1Cn1cncn1)NCCC1=CCCCC1` (stereo not given) gave a Percent Effect of 2.88%. `CN(C)S(=O)(=O)N1CC[C@]2(C[C@H](Oc3cccnc3)CO2)C1` showed a Percent Effect of 9.53%. With `CCc1nnsc1C(=O)N1CCOC(c2nc(C)n[nH]2)C1` (stereo not given) the Percent Effect was -2.08%. `CN(C)C(=O)N1C[C@@H]2COC[C@]2(CNS(C)(=O)=O)C1` was tested, and the Percent Effect was -0.382%. Compound `COc1c(CNC2CCc3cc(F)ccc32)c(C)nn1C` (stereo not given) has a Percent Effect of -5.95%. `Cc1ccc(NC2CCN(C(=O)c3cc[nH]n3)CC2)nn1` gave a Percent Effect of -1.83%. `CCc1nc(CCNC(=O)NC2CC2)sc1C` was tested, and the Percent Effect was 5.19%. For `CC(C)c1nc(C2CCCN(C(=O)CCCn3cncn3)C2)no1` (stereo not given), the Percent Effect was 9.5%. `Cc1cc(NC(=O)N2CCN(c3nc(C)c(C)s3)CC2)no1` gave a Percent Effect of 0.38%. With `CC(C)Cc1noc(CN2CCOC(Cn3cncn3)C2)n1` (stereo not given) the Percent Effect was 1.02%. `CCc1ccc(NC(=O)N2C[C@H]3C[C@H](C(=O)NC)[C@@H](C2)O3)cc1` showed a Percent Effect of 3.34%. Compound `Cc1nn(C)c(C)c1C1CCCN1Cc1nc(C2CC2)no1` (stereo not given) has a Percent Effect of -10.2%. With `CCc1cnc2c(c1Nc1ccncc1)c(=O)n(C)c(=O)n2C` the Percent Effect was 0.918%. Compound `CC(C)c1noc(C(C)N2CCN(Cc3ccco3)CC2)n1` (stereo not given) has a Percent Effect of 0.141%. `CC(C)c1n[nH]c(C2CN(Cc3nnc(C4CC4)o3)CCO2)n1` (stereo not given) gave a Percent Effect of -2.26%. `Cn1cc(-c2ncnc3c2CCN(C(=O)N2CCOCC2)CC3)cn1` showed a Percent Effect of -8.2%. Work on `CN(C)C(C(=O)N1CCCC1)c1ccccc1F` (stereo not given) yielded a Percent Effect of 3.9%. `COC(=O)c1ccc(N2CCN(C(=O)c3cc(C)on3)C(C)C2)cc1` (stereo not given) gave a Percent Effect of 5.2%. For `O=C(C1CC=CC1)N1CCC2(CC1)CN(Cc1ccccn1)CCO2`, the Percent Effect was -0.381%. For `OCCN1CCN(Cc2coc(-c3ccc(Cl)cc3)n2)CC1`, the Percent Effect was 4.16%. Compound `Cc1nn(C)c(C)c1C1CCCN1Cc1cccc(C(=O)N(C)C)c1` (stereo not given) has a Percent Effect of -0.742%. `COc1ccc(CN2CCCC(Cn3nc(C)nc3C)C2)cc1F` (stereo not given) showed a Percent Effect of 0.335%. Work on `Cc1ccc2oc(C(=O)N3CCc4nnc(N(C)C)cc4C3)cc2n1` yielded a Percent Effect of 1.25%. With `O=C(c1ccncc1F)N1CCN(CC2CC2)c2ncccc2C1` the Percent Effect was 2.79%. For `Cc1nnc(C2Cc3ccccc3CN2Cc2ncc(C(C)(C)C)o2)o1` (stereo not given), the Percent Effect was 0.807%. For `CC1CCN(S(=O)(=O)c2cccn(CC(=O)NC3CCCC3)c2=O)CC1`, the Percent Effect was -2.16%. `CC1CCCCN1c1nc2c(c(=O)[nH]1)CCN(Cc1cccnc1)C2` (stereo not given) gave a Percent Effect of 1.98%. Work on `Cc1cc(N2CCN(Cc3nccn3C)CC2)cc(C)n1` yielded a Percent Effect of 2.09%. `CCCNCc1cn(C)nc1-c1cccnc1` showed a Percent Effect of -0.663%. `Cc1nc(C)n(CC2CCCCN2CCC(=O)Nc2cc(C)on2)n1` (stereo not given) was tested, and the Percent Effect was -3.42%. With `COc1ccccc1N1CCC(CNCc2cccc(C#N)c2)C1` (stereo not given) the Percent Effect was 13.3%. Compound `Cc1cccc(-c2nc(C)nn2CC(=O)N(C)C2CC2)c1` has a Percent Effect of -4.28%. With `Cc1ccc(C(=O)NC2CCN(Cc3noc(CC(C)C)n3)CC2)s1` the Percent Effect was 7.55%. In the case of `CCc1nc(CN2CCCN(C(=O)c3cn[nH]c3CC)CC2)cs1`, the Percent Effect is reported as -1.54%. Work on `CSCC(CCO)NC(=O)Nc1cccc(Br)c1` (stereo not given) yielded a Percent Effect of 8.05%.
